Out of some 5,500 compounds screened, about 2,000 (36%) were called active. About 18% were inconclusive and are not listed. Cut-off read from the data, not from the text of the source: active = normalized growth mostly below about 0.91 (no sharp cut-off); inconclusive = no clear call, values can overlap the other calls; inactive = mostly above about 0.92. The list shows a part of the results.
Assay: chemical genetic growth profiling, strain panel (AID 1159580);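 note: tested at 20 µM; growth read once vehicle control cultures reached saturation at 30 °C; 1 = growth at the plate median or of vehicle wells; lower values mean less growth of the strain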
Settings: growth OD
[1] = S. cerevisiae deletion strains, locus YGR078C, strain PAC10, stronger effect = lower value
[2] = S. cerevisiae deletion strains, locus YMR263W, strain SAP30, stronger effect = lower value
[3] = S. cerevisiae deletion strains, locus YMR307W, strain GAS1, stronger effect = lower value
[4] = S. cerevisiae deletion strains, locus YNL322C, strain KRE1, stronger effect = lower value
[5] = S. cerevisiae deletion strains, locus YPL241C, strain CIN2, stronger effect = lower value
[6] = S. cerevisiae deletion strains, locus YDL101C, strain DUN1, stronger effect = lower value
[7] = S. cerevisiae deletion strains, locus YHR030C, strain SLT2, stronger effect = lower value

Measured: normalized growth

CCCc1c(-c2ccc(O)cc2)nn(-c2ccc(O)cc2)c1-c1ccc(O)cc1
inactive: S. cerevisiae deletion strains, locus YAL040C, strain CLN3, stronger effect = lower value 0.985 | S. cerevisiae deletion strains, locus YCL061C, strain MRC1 (second series), stronger effect = lower value 0.999 | S. cerevisiae deletion strains, locus YDR363W, strain ESC2, stronger effect = lower value 0.994 | S. cerevisiae deletion strains, locus YER002W, strain NOP16, stronger effect = lower value 1 | [1] 1 | [2] 0.995 | [3] 1.01 | S. cerevisiae deletion strains, locus YNL175C, strain NOP13, stronger effect = lower value 1.02 | S. cerevisiae deletion strains, locus YNL197C, strain WHI3, stronger effect = lower value 1.01 | S. cerevisiae deletion strains, locus YNL224C, strain SQS1, stronger effect = lower value 1 | [4] 0.988 | S. cerevisiae deletion strains, locus YOR083W, strain WHI5 (second series), stronger effect = lower value 0.948 | [5] 0.991

O=C1CCc2cccc3cccc1c23
active: S. cerevisiae deletion strains, locus YLR039C, strain RIC1, stronger effect = lower value 0.679 | S. cerevisiae deletion strains, locus YLR085C, strain ARP6, stronger effect = lower value 0.764 | S. cerevisiae deletion strains, locus YLR262C, strain YPT6, stronger effect = lower value 0.672
inactive: S. cerevisiae deletion strains, locus YAL013W, strain DEP1, stronger effect = lower value 0.963 | S. cerevisiae deletion strains, locus YBR229C, strain ROT2, stronger effect = lower value 0.984 | [6] 0.932 | S. cerevisiae deletion strains, locus YDR150W, strain NUM1, stronger effect = lower value 0.966 | S. cerevisiae deletion strains, locus YEL061C, strain CIN8, stronger effect = lower value 0.954 | [1] 0.962 | [7] 0.769 | S. cerevisiae deletion strains, locus YHR087W, strain rtc3, stronger effect = lower value 1.01 | S. cerevisiae deletion strains, locus YJL187C, strain SWE1, stronger effect = lower value 0.981 | S. cerevisiae deletion strains, locus YJR043C, strain POL32, stronger effect = lower value 0.988 | S. cerevisiae deletion strains, locus YJR075W, strain HOC1, stronger effect = lower value 0.997 | S. cerevisiae deletion strains, locus YLR058C, strain SHM2 (second series), stronger effect = lower value 0.982 | S. cerevisiae deletion strains, locus YML094W, strain GIM5, stronger effect = lower value 0.921 | S. cerevisiae deletion strains, locus YMR219W, strain ESC1, stronger effect = lower value 0.988 | [2] 0.969 | [3] 1.03 | S. cerevisiae deletion strains, locus YNL153C, strain GIM3, stronger effect = lower value 0.934 | S. cerevisiae deletion strains, locus YNL298W, strain CLA4 (second series), stronger effect = lower value 0.906 | [4] 0.957 | S. cerevisiae deletion strains, locus YNR030W, strain Alg12, stronger effect = lower value 0.927 | S. cerevisiae deletion strains, locus YPL055C, strain LGE1, stronger effect = lower value 1 | [5] 0.933 | S. cerevisiae deletion strains, locus YPR135W, strain CTF4, stronger effect = lower value 0.713 | S. cerevisiae strains, strain wild type, stronger effect = lower value 0.949

Cc1cccc(N=NC(C(=O)C(F)(F)F)=C(O)c2cccs2)c1
inactive: S. cerevisiae deletion strains, locus YAR019C, strain CDC15, stronger effect = lower value 0.995 | S. cerevisiae deletion strains, locus YBL105C, strain PKC1, stronger effect = lower value 0.985 | S. cerevisiae deletion strains, locus YBR135W, strain CKS1, stronger effect = lower value 0.987 | S. cerevisiae deletion strains, locus YBR136W, strain MEC1, stronger effect = lower value 0.993 | S. cerevisiae deletion strains, locus YBR160W, strain CDC28, stronger effect = lower value 0.996 | S. cerevisiae deletion strains, locus YDL017W, strain CDC7, stronger effect = lower value 0.986 | S. cerevisiae deletion strains, locus YDL028C, strain MPS1, stronger effect = lower value 0.996 | [6] 0.988 | S. cerevisiae deletion strains, locus YDL108W, strain KIN28, stronger effect = lower value 0.984 | S. cerevisiae deletion strains, locus YDL132W, strain cdc53, stronger effect = lower value 0.978 | S. cerevisiae deletion strains, locus YDL214C, strain PRR2, stronger effect = lower value 0.975 | S. cerevisiae deletion strains, locus YDR052C, strain DBF4, stronger effect = lower value 0.99 | S. cerevisiae deletion strains, locus YDR054C, strain cdc34, stronger effect = lower value 0.976 | S. cerevisiae deletion strains, locus YDR226W, strain ADK1, stronger effect = lower value 0.992 | S. cerevisiae deletion strains, locus YDR477W, strain SNF1, stronger effect = lower value 0.975 | S. cerevisiae deletion strains, locus YER123W, strain YCK3, stronger effect = lower value 0.979 | S. cerevisiae deletion strains, locus YER133W, strain GLC7, stronger effect = lower value 0.975 | S. cerevisiae deletion strains, locus YFL009W, strain cdc4, stronger effect = lower value 0.988 | S. cerevisiae deletion strains, locus YFL029C, strain CAK1, stronger effect = lower value 0.993 | S. cerevisiae deletion strains, locus YFR003C, strain YPI1, stronger effect = lower value 0.99 | S. cerevisiae deletion strains, locus YFR019W, strain FAB1, stronger effect = lower value 0.992 | S. cerevisiae deletion strains, locus YFR028C, strain CDC14, stronger effect = lower value 0.983 | S. cerevisiae deletion strains, locus YGR040W, strain KSS1, stronger effect = lower value 0.974 | S. cerevisiae deletion strains, locus YGR052W, strain FMP48, stronger effect = lower value 0.927 | S. cerevisiae deletion strains, locus YGR092W, strain DBF2, stronger effect = lower value 0.946 | [7] 0.876 | S. cerevisiae deletion strains, locus YHR079C, strain IRE1, stronger effect = lower value 0.749 | S. cerevisiae deletion strains, locus YHR082C, strain KSP1, stronger effect = lower value 1.07 | S. cerevisiae deletion strains, locus YHR205W, strain SCH9, stronger effect = lower value 0.985 | S. cerevisiae deletion strains, locus YIL147C, strain SLN1, stronger effect = lower value 0.988 | S. cerevisiae deletion strains, locus YJL095W, strain BCK1, stronger effect = lower value 0.787 | S. cerevisiae deletion strains, locus YJL128C, strain PBS2, stronger effect = lower value 0.944 | S. cerevisiae deletion strains, locus YJL157C, strain FAR1, stronger effect = lower value 0.989 | S. cerevisiae deletion strains, locus YJR016C, strain ILV3, stronger effect = lower value 0.984 | S. cerevisiae deletion strains, locus YJR066W, strain TOR1 (second series), stronger effect = lower value 0.988 | S. cerevisiae deletion strains, locus YJR066W, strain TOR1, stronger effect = lower value 1.07 | S. cerevisiae deletion strains, locus YKL048C, strain ELM1, stronger effect = lower value 0.976 | S. cerevisiae deletion strains, locus YKL067W, strain YNK1, stronger effect = lower value 0.976 | S. cerevisiae deletion strains, locus YKL101W, strain HSL1, stronger effect = lower value 0.951 | S. cerevisiae deletion strains, locus YKL193C, strain SDS22, stronger effect = lower value 0.991 | S. cerevisiae deletion strains, locus YKL203C, strain TOR2, stronger effect = lower value 1.06 | S. cerevisiae deletion strains, locus YLR133W, strain CKI1, stronger effect = lower value 0.983 | S. cerevisiae deletion strains, locus YLR403W, strain SFP1, stronger effect = lower value 0.979 | S. cerevisiae deletion strains, locus YML070W, strain DAK1, stronger effect = lower value 0.973 | S. cerevisiae deletion strains, locus YMR001C, strain CDC5, stronger effect = lower value 0.979 | S. cerevisiae deletion strains, locus YMR205C, strain PFK2 (second series), stronger effect = lower value 0.984 | S. cerevisiae deletion strains, locus YMR277W, strain FCP1, stronger effect = lower value 0.989 | S. cerevisiae deletion strains, locus YNL006W, strain LST8, stronger effect = lower value 0.988 | S. cerevisiae deletion strains, locus YNL020C, strain ARK1, stronger effect = lower value 0.979 | S. cerevisiae deletion strains, locus YNL161W, strain CBK1, stronger effect = lower value 0.99 | S. cerevisiae deletion strains, locus YNL183C, strain NPR1, stronger effect = lower value 0.842 | S. cerevisiae deletion strains, locus YNL207W, strain RIO2, stronger effect = lower value 0.986 | S. cerevisiae deletion strains, locus YNL222W, strain SSU72, stronger effect = lower value 0.987 | S. cerevisiae deletion strains, locus YNL307C, strain MCK1 (second series), stronger effect = lower value 0.984 | S. cerevisiae deletion strains, locus YOL078W, strain AVO1, stronger effect = lower value 0.988 | S. cerevisiae deletion strains, locus YOL136C, strain PFK27, stronger effect = lower value 0.989 | S. cerevisiae deletion strains, locus YOR061W, strain CKA2, stronger effect = lower value 0.983 | S. cerevisiae deletion strains, locus YOR119C, strain RIO1, stronger effect = lower value 0.999 | S. cerevisiae deletion strains, locus YOR231W, strain MKK1, stronger effect = lower value 0.797 | S. cerevisiae deletion strains, locus YOR329C, strain SCD5, stronger effect = lower value 0.984 | S. cerevisiae deletion strains, locus YPL031C, strain PHO85, stronger effect = lower value 0.953 | S. cerevisiae deletion strains, locus YPL153C, strain RAD53, stronger effect = lower value 0.948 | S. cerevisiae deletion strains, locus YPL204W, strain HRR25, stronger effect = lower value 0.97 | S. cerevisiae deletion strains, locus YPL209C, strain IPL1, stronger effect = lower value 0.99 | S. cerevisiae deletion strains, locus YPR025C, strain CCL1, stronger effect = lower value 0.985 | S. cerevisiae deletion strains, locus YPR106W, strain ISR1, stronger effect = lower value 0.98 | S. cerevisiae deletion strains, locus YPR111W, strain DBF20, stronger effect = lower value 0.972 | S. cerevisiae deletion strains, strain NNK1, stronger effect = lower value 0.995 | S. cerevisiae deletion strains, strain TSCII, stronger effect = lower value 0.988
active: S. cerevisiae deletion strains, locus YLR113W, strain HOG1, stronger effect = lower value 0.713 | S. cerevisiae deletion strains, locus YPL256C, strain CLN2, stronger effect = lower value 0.777

— PubChem BioAssay AID1159580 (chemical genetic matrix, 2015)
